Screening data as filed in PubChem.
M1 PAM: human M1 muscarinic receptor positive allosteric modulators, primary screen, CHO-K1 cells, Fluo-8 calcium fluorescence, 1536-well; Muscarinic acetylcholine receptor M1 (Homo sapiens), P11229; CHO-K1 hM1, ACh EC20; 0% = ACh EC20, 100% = maximal ACh; activation, % at 3 µM; hit rate 0.088% among 360,000; in the data active means activation above about 19%, passing the limit was not always enough
Target sequence (P11229 whole entry, looked up): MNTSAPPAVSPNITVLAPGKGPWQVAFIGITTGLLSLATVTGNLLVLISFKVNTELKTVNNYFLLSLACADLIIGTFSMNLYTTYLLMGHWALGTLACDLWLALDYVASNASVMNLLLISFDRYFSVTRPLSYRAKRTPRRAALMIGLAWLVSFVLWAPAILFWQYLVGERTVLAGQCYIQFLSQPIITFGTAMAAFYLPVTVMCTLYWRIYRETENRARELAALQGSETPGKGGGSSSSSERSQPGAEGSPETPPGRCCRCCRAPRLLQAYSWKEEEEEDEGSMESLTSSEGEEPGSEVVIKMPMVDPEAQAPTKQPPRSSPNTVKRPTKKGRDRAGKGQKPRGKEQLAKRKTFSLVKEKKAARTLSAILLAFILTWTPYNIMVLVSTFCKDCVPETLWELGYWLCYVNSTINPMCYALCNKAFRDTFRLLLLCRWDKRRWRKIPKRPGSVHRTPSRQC
M1 antag: human M1 muscarinic receptor antagonists, primary screen, CHO-K1 cells, Fluo-8 calcium fluorescence, 1536-well | CHO-K1 hM1, ACh EC80 antagonist | AID 588852, 2011 | inhibition, % at 3 µM | hit rate 1.3% among 360,000;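 active means percent inhibition above its own plate's cutoff, namely the mean of that plate's compound wells plus 3 SD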;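 further: peak over basal fluorescence ratio during 140 s after agonist addition; 0% = ACh EC80 plus DMSO and 100% = DMSO alone without agonist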
CHO-K1 Ca antag: nonselective inhibitor or artifact in parental CHO-K1 cells; ATP-induced calcium, Fluo-8 fluorescence; inhibition, % at 3 µM; hit rate 0.6% among 360,000;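 active means inhibition above a per-plate cutoff, the plate's mean sample inhibition plus 3 SD, cut at about 24% in these data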;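 further: 0% = DMSO plus EC80 ATP and 100% = DMSO alone without ATP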
M1 ag: human M1 muscarinic receptor agonists, primary screen, Fluo-8 calcium fluorescence, CHO-K1 cells, HTS | Muscarinic acetylcholine receptor M1 (Homo sapiens), P11229 | CHO-K1 hM1, agonist mode; 0% DMSO, 100% acetylcholine EC100 | activation, % at 3 µM | hit rate 0.33% among 360,000;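 active means activation above the run's mean compound activation plus 3 SD, cut at about 16% in these data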;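 further: peak over basal fluorescence ratio within a 140 s kinetic read after compound addition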
CHO-K1 Ca PAM: nonselective calcium activators in parental CHO-K1 cells, primary screen, counter-screen for M1 PAM project, cell-based, Fluo-8 calcium fluorescence, full deck, 1536-well; ATP EC20; 0% at ATP EC20, 100% at ATP max; activation, % at 3 µM; hit rate 0.02% among 360,000;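 active means activation above the run cutoff, the mean activation of all test compounds plus 3 SD, cut at about 40% in these data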;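 further: peak over basal fluorescence ratio in a 140 s read after ATP addition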
CHO-K1 Ca ag: counter-screen for M1 agonists: effect in parental CHO-K1 cells | Fluo-8 calcium fluorescence; scaled to maximal ATP response, vehicle zero | hit rate 0.48% among 360,000 | activation, % at 3 µM; in the data active means activation above about 15%;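 further: untransfected CHO-K1 host cells lacking M1 receptor as counterscreen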
Active calls of the source: *; · = not tested or not shown. Sampled rows, rich in hits. Any-hit rate of the full collection: about 2.3%.

SMILES	M1 PAM	M1 antag	CHO-K1 Ca antag	M1 ag	CHO-K1 Ca PAM	CHO-K1 Ca ag
CCOC(=O)c1cc(C#N)c(SCC(=O)c2cc(C#N)c(SC)nc2C)nc1C	-8	20	-8	-4	2	0
Cc1ccccc1N(CC(=O)N/N=C/c1ccc(Cl)cc1)C(=O)c1ccccc1	2	9	26*	1	-7	0
COc1ccc(CNS(=O)(=O)NCc2ccc(C)cc2)cc1OC	1	7	15	-4	3	19*
COc1cccc(CNc2ccc(F)c([N+](=O)[O-])c2)c1O	-15	90*	13	3	-16	3
COC(=O)C(NC(=O)c1ccccc1C)(Nc1ncc(S(=O)(=O)c2ccc([N+](=O)[O-])cc2)s1)C(F)(F)F (centres undefined)	4	2	4	17*	16	7
C(=C\c1ccccc1)/CN1CCN(C(c2ccccc2)c2nnnn2C2CCCCC2)CC1 (centres undefined)	-26	43*	-10	-6	3	0
CC1CCN(CC(=O)Nc2ccc(S(=O)(=O)N3CCCC(C)C3)cc2)CC1 (centres undefined)	-8	3	-2	-8	11	18*
Cc1nn(-c2ccccc2)c2ncc(C(=O)c3cc(Cl)ccc3O)cc12	7	-1	-7	-4	6	0
CCOC(=O)C1CCCN(C2CCN(Cc3nc(Cc4ccccc4)no3)CC2)C1 (centres undefined)	-8	19	-12	17*	13	1
CCOC(=O)C1=C(C)N(c2ccc(OCC)cc2)C(=O)/C1=C\c1ccco1	14	-16	-15	-8	22	0
CCN1CCc2nc(NC(=O)c3ccccc3)sc2C1	2	4	2	-5	-2	0
COc1cccc(C(=O)/C=C2\Sc3ccccc3N2C)c1	12	1	24*	-4	-11	0
Cc1cc(C)n(C(=O)N(c2ccccc2)c2ccccc2)n1	3	2	-12	-5	-7	0
COc1ccc(CNc2ccc(Br)cc2)cc1	1	-1	-12	-4	16	1
C=C(C)COc1ccc(-c2ncnc(C(F)(F)F)c2-c2ccccc2)c(O)c1	-26	37*	-2	-11	14	4
Cc1nc2cc(NC(=O)Nc3cccc4ccccc34)ccc2n1C	6	-5	-14	-7	24	1
Cc1cc(C)c(OCC(=O)Nc2ccccc2N2CCCCC2)c(C)c1	11	-14	5	0	-4	0
COC(=O)CCN1CCC2CC1c1cc(N3CCCCC3)ccc12 (centres undefined)	-2	2	-11	-10	26	1
CCOC(=O)C1CCCN(Cc2nc(C3CC3)no2)C1 (centres undefined)	7	-11	-8	-1	14	1
O=C(c1cc(COc2ccc(F)cc2Cl)on1)N1CCN(C2CCCCC2)C(=O)C1	-14	28*	17	2	-19	21*
CCN(CC(=O)Nc1ccc2c(c1)OCCO2)CC(=O)Nc1ccc(C)c(S(=O)(=O)N(C)C)c1	5	-2	-10	-5	5	2
COc1cccc(-c2nc(CS(=O)(=O)CC(=O)NCCCN3CCN(C)CC3)c(C)o2)c1	3	-5	-14	-5	10	0
O=S(=O)(c1ccccc1F)N1CCC(Oc2ccc(-n3cnnn3)cc2)CC1	-13	21	-1	6	-3	22*
Cc1cc(NC(=O)CSCC(=O)Nc2cccc(S(=O)(=O)N3CCCCCC3)c2)no1	9	-9	8	-1	-4	9
c1ccc(CN2CCCC3(CCCN(Cc4nc(COc5ccccc5)no4)C3)C2)cc1 (centres undefined)	-28	60*	-12	-10	25	0
COc1ccc(C(Cl)=C(C=O)c2ccc(OC)c(OC)c2)cc1OC	20	-1	-2	18*	13	0
